From PubChem BioAssay AID1224904 (Broad Institute, 2016)
The campaign covered roughly 37,000 compounds. About 290 (0.78%) were called active. Not shown: some 10% with an inconclusive outcome. This is one part of a sample in which actives are shown more often than they occur.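 The calls were made as follows: active = mean inhibition of at least 10% in the main channel, exceeding the control channel by a set limit; inconclusive = inhibition of 10% or more but channel gap under a set limit; inactive = mean inhibition below 10%.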

Experiment: inhibitors of DUX4-driven ZSCAN4 reporter expression, primary screen, 293T cells, Gaussia and Italica luciferase (AID 1224904);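 as to activity change, negative = inhibition: 0% = median of neutral control wells and -100% = median of positive control wells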
Conditions: 293T-iDUX4 ZSCAN4-Gaussia luciferase reporter, 24 h, stronger effect = lower value, concentration not given here; for Gaussia minus Italica difference: measured here: selective DUX4 reporter inhibition
[1] = measured here: Italica tet-on control reporter

SMILES | activity change, negative = inhibition | activity change, negative = inhibition [1] [%] | Gaussia minus Italica difference [%]
CCCNC(=O)C[C@@H]1CC[C@H]2[C@H](COc3ccc(NS(=O)(=O)c4ccccc4C)cc3C(=O)N2C)O1 | 1.9% (inactive) | 7.5 | -5.61
CCC(=O)Nc1ccc2c(c1)C(=O)N(C)C[C@H](OC)[C@@H](C)CN(Cc1nccs1)[C@H](C)CO2 | -5.35% (inactive) | 4.67 | -10
CC(C)OC(=O)N(C)C[C@@H]1OCc2ccccc2-c2c(n(C)c3ccccc23)C(=O)N([C@H](C)CO)C[C@H]1C | -4.14% (inactive) | -0.897 | -3.24
C[C@H](NC(=O)C[C@H]1C=C[C@H](NS(=O)(=O)c2cccc(F)c2)[C@@H](CO)O1)c1ccccc1 | 2.8% (inactive) | 1.12 | 1.67
CCC(=O)N(C)C[C@H]1[C@H](c2ccc(-c3ccccc3F)cc2)[C@@H](CO)N1C(C)=O | 3.08% (inactive) | 7.42 | -4.34
CNC[C@H]1Oc2ncc(C#Cc3ccccc3F)cc2C(=O)N([C@H](C)CO)C[C@H]1C | -2.73% (inactive) | -1.01 | -1.72
C[C@H]1CN([C@@H](C)CO)S(=O)(=O)c2ccc(-c3ccncc3)cc2O[C@H]1CN(C)S(C)(=O)=O | -0.678% (inactive) | 4.8 | -5.48
COCC(=O)N1[C@H](CNC(=O)c2ccccn2)[C@H](c2ccccc2)[C@@H]1CO | -0.865% (inactive) | 1.68 | -2.54
CN(C)c1ccc2c(c1)[C@H]1C[C@H](CC(=O)O)O[C@H](CO)[C@H]1O2 | 1.12% (inactive) | 6.76 | -5.64
CC(C)NC(=O)N1[C@H](CO)[C@@H]2c3ccccc3N(C(=O)Nc3cccc(Cl)c3)C[C@@H]21 | 5.76% (inactive) | 2.62 | 3.13
CN1c2ccc(-c3ccccc3F)cc2[C@@H]2[C@@H](CCN2C(=O)CN2CCOCC2)[C@H]1CO | 0.948% (inactive) | 9.9 | -8.96
O=C(CC1CC1)Nc1ccc2c(c1)[C@@H]1C[C@@H](CC(=O)NC3CCCCC3)O[C@H](CO)[C@@H]1O2 | 5.02% (inactive) | 5.44 | -0.425
O=C(C[C@H]1CC[C@@H]2[C@H](COC[C@H](O)CN2S(=O)(=O)c2ccccc2)O1)N1CCOCC1 | 7.87% (inactive) | 8.06 | -0.196
CN1[C@@H]2c3ccc(-c4ccc(F)cc4)c(=O)n3C[C@H]1[C@H](CO)[C@H]2C(=O)NC1CCC1 | 6.4% (inactive) | -1.88 | 8.27
CCNC(=O)C[C@@H]1CC[C@@H]2[C@H](COC[C@H](O)CN2S(=O)(=O)c2ccc(Oc3ccccc3)cc2)O1 | 1.12% (inactive) | 2.14 | -1.02
O=C(C[C@@H]1CC[C@H]2[C@@H](COC[C@H](O)CN2C(=O)Nc2ccccc2)O1)NCCc1ccncc1 | -0.33% (inactive) | 7.03 | -7.36
COc1ccc2c3c([nH]c2c1)[C@H](CO)N(C(=O)C1CCOCC1)CC31CN(S(C)(=O)=O)C1 | -4.43% (inactive) | 1.27 | -5.7
COc1ccc(NC(=O)N(C)C[C@@H]2OCc3cn(nn3)CCCC(=O)N([C@H](C)CO)C[C@H]2C)c(OC)c1 | -6.81% (inactive) | 4.76 | -11.6
COCC(=O)Nc1ccc2c(c1)OC[C@@H](C)N(C(=O)CC1CC1)C[C@@H](C)[C@@H](OC)CN(C)C2=O | -1.74% (inactive) | -0.0881 | -1.65
COCCN(C[C@H]1[C@@H](c2ccccc2)[C@H](CO)N1C(=O)C1CCC1)C(C)=O | -2.05% (inactive) | 5.46 | -7.51
O=C(C[C@@H]1CC[C@@H](NC(=O)Nc2ccc(F)cc2)[C@@H](CO)O1)NCCN1CCCC1 | 3.27% (inactive) | -1.07 | 4.34
CCC(=O)N1C[C@@H](O)COC[C@H]2O[C@H](CC(=O)NCC3CCCCC3)CC[C@@H]21 | 1.84% (inactive) | 0.272 | 1.57
COc1ccc2c3c(n(C)c2c1)[C@H](CO)N(Cc1ccccc1F)CC31CN(C(=O)C2CCC2)C1 | 6.19% (inactive) | 3.73 | 2.45
COc1cccc(C(=O)N2C[C@@H]3[C@H](c4ccccc42)[C@H](CO)N3Cc2ccccc2F)c1 | -0.575% (inactive) | 3.46 | -4.03
O=C(Nc1cccc(F)c1)N1CC(=O)N2[C@H](CO)[C@H](c3ccc(C#CC4CC4)cc3)[C@@H]2C1 | 2.91% (inactive) | -11.7 | 14.6
CCNC[C@@H]1[C@@H](c2ccccc2)[C@@H](CO)N1C(=O)Cc1ccccn1 | -0.0686% (inactive) | 0.573 | -0.642
CO[C@@H](CN(C)C(=O)Nc1ccc(F)cc1)[C@H](C)CN(Cc1ccccc1Cl)[C@@H](C)CO | 1.39% (inactive) | -1.3 | 2.69
COc1ccc2c3c(n(C)c2c1)[C@H](CO)N(Cc1ccc(F)cc1)CC31CCN(C)CC1 | -2.1% (inactive) | 0.744 | -2.85

SMILES | activity change, negative = inhibition | activity change, negative = inhibition [1] [%] | Gaussia minus Italica difference [%]
CC(C)NC(=O)Nc1ccc2c(c1)C(=O)N(C)[C@H]1CC[C@H](CC(=O)NCc3ccc(F)cc3)O[C@H]1CO2 | -1.78% (inactive) | -0.912 | -0.872
O=C(C[C@H]1CC[C@@H]2[C@H](COC[C@@H](O)CN2C(=O)Nc2ccc(Cl)cc2)O1)NC1Cc2ccccc2C1 | -9.05% (inactive) | -0.9 | -8.14
CC(C)[C@@H]1COCn2nncc2CCCC(=O)N1 | -6.02% (inactive) | 7.14 | -13.2
CCN(C[C@@H]1[C@H](c2ccccc2)[C@@H](CO)N1CC1CC1)C(=O)c1ccccn1 | -3.34% (inactive) | -1.85 | -1.49
COc1ccc(NC(=O)Nc2ccc3c(c2)[C@@H]2C[C@@H](CC(=O)NCc4ccncc4)O[C@@H](CO)[C@@H]2O3)cc1 | -2.23% (inactive) | 2.02 | -4.25
CC(C)CC#Cc1ccc([C@@H]2[C@@H](CO)N3C(=O)CN(C(=O)c4cnccn4)C[C@@H]23)cc1 | -2.25% (inactive) | 4.38 | -6.63
C[C@@H]1CN([C@@H](C)CO)C(=O)Cc2cc(NC(=O)Nc3cccc4ccccc34)ccc2O[C@H]1CN(C)S(=O)(=O)c1ccc(Cl)cc1 | -2.17% (inactive) | 3.22 | -5.4
C[C@H](NC(=O)C[C@@H]1C=C[C@H](NC(=O)CN2CCOCC2)[C@H](CO)O1)c1ccccc1 | 4.92% (inactive) | 1.16 | 3.76
CN1C(=O)c2cc(NC(=O)Nc3ccccc3F)ccc2OC[C@H]2O[C@@H](CC(=O)Nc3cccc(Cl)c3)CC[C@@H]21 | 2.01% (inactive) | 1.81 | 0.199
CCC(=O)N1[C@H](C(=O)NCc2ccc(F)cc2)[C@@H](CO)[C@@H]2Cn3c(ccc(C4=CCCCC4)c3=O)[C@@H]21 | 2.81% (inactive) | -5.8 | 8.61
CC=Cc1ccc2n(c1=O)C[C@@H]1[C@@H](CO)[C@H](C(=O)NCCC)[C@H]2N1C(=O)C1CC1 (mixture of isomers) | 3.79% (inactive) | 5.5 | -1.71
O=C(C[C@@H]1CC[C@H]2[C@@H](COC[C@@H](O)CN2C(=O)Nc2ccc(Cl)cc2)O1)NC1Cc2ccccc2C1 | 3.16% (inactive) | 10.4 | -7.28
O=C1CCC(=O)N[C@H](c2ccccc2)C/C=C\CCN1 | -2.86% (inactive) | -3.05 | 0.183
N#C[C@@H]1[C@@H](c2ccc(C#Cc3cccc(F)c3)cc2)[C@H](CO)N1C(=O)C1CCOCC1 | 1.6% (inactive) | 1.95 | -0.348
COC(=O)[C@@H]1[C@@H](CO)[C@@H]2Cn3c(ccc(-c4ccccc4F)c3=O)[C@@H]2N1CC1CCOCC1 | -4.32% (inactive) | 8.44 | -12.8
CCCN1C[C@@H](C)[C@H](OC)CN(C)C(=O)c2ccc(NC(=O)C3CCOCC3)cc2OC[C@@H]1C | 2.85% (inactive) | 6.21 | -3.36
COc1ccccc1S(=O)(=O)N1CC[C@H]2[C@@H](CO)N(C)c3ccc(C#Cc4ccccc4)cc3[C@H]21 | 8.89% (inactive) | 12.9 | -4.03
CCCC#Cc1ccc([C@H]2[C@@H](CO)N3CCCCN(C(=O)c4ccc5c(c4)OCO5)C[C@@H]23)cc1 | -4.6% (inactive) | 3.84 | -8.43
OC[C@H]1[C@@H](c2ccc(C#CC3(O)CCCC3)cc2)[C@H]2CN(Cc3cncnc3)CCCCN21 | 13.2% (inactive) | 12.8 | 0.35
CCC(=O)N1CCC2(CC1)CN(Cc1cccc(Cl)c1)[C@@H](CO)c1c2c2ccc(OC)cc2n1C | -5.44% (inactive) | -3.43 | -2.02
CCCNC(=O)C[C@H]1CC[C@H]2[C@H](COc3ccc(NC(=O)CC)cc3C(=O)N2C)O1 | 2.97% (inactive) | -1.81 | 4.79
CCCNC(=O)N1CCC2(CC1)CN(C(=O)c1cccnc1)[C@@H](CO)c1[nH]c3cc(OC)ccc3c12 | 8.76% (inactive) | -3.75 | 12.5
COc1ccccc1CN1CC[C@@H]2[C@@H](CO)Nc3ccc(C#Cc4ccccc4)cc3[C@@H]21 | -0.512% (inactive) | 16 | -16.5
C[C@@H](NC(=O)C[C@H]1CC[C@@H](NC(=O)Cc2ccccn2)[C@@H](CO)O1)c1ccccc1 | 14.3% (inactive) | 1.74 | 12.6
COCC(=O)N1CC2(C1)[C@H](c1ccc(-c3cccc(F)c3)cc1)[C@@H](CO)N2C(=O)COC | 6.28% (inactive) | 3.24 | 3.04
N#C[C@@H]1[C@@H](c2ccc(-c3ccccc3F)cc2)[C@@H](CO)N1C(=O)C1CC1 | -3.2% (inactive) | -0.917 | -2.29
CO[C@H]1CN(C)C(=O)c2ccc(NC(=O)Nc3ccccc3)cc2OC[C@@H](C)N(C(=O)CC2CC2)C[C@@H]1C | -6.56% (inactive) | 5.38 | -11.9
